Screening data: PubChem, National Center for Advancing Translational Sciences (NCATS)
This is a sample that favours compounds with a hit; in the whole collection about 7.5% have one here.
SMN2 splice up = qHTS Assay for Enhancers of SMN2 Splice Variant Expression; HEK293 SMN2-luciferase splicing reporter, luminescence, 30-36 h; Potency, µM (highest dose often 46.1 µM), usual class: activators; 210,000 tested, 2.8% active; AID 1458, 2008; also: nearly all actives have a fitted effect of over 55% in size
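qHTS luciferase splicing reporter: luminescence rises when SMN2 exon 7 is included in transfected HEK293 cells. Compound exposure lasted 30-36 h at 37C, with 4.5 mM final sodium butyrate as control, followed by a ONE-Glo read.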
FLuc counter = qHTS profiling assay for firefly luciferase inhibitor/activator using purifed enzyme and Km concentrations of substrates (counterscreen for miR-21 project). purified FLuc, Km substrates, luminescence inhibition. Potency, µM (highest dose often 57.5 µM), actives largely listed as inhibitors. 360,000 tested, 6.9% active. Luciferin 4-monooxygenase (Photinus pyralis), P08659; also: nearly all actives have a fitted effect of over 55% in size
Target sequence (P08659 whole entry, looked up): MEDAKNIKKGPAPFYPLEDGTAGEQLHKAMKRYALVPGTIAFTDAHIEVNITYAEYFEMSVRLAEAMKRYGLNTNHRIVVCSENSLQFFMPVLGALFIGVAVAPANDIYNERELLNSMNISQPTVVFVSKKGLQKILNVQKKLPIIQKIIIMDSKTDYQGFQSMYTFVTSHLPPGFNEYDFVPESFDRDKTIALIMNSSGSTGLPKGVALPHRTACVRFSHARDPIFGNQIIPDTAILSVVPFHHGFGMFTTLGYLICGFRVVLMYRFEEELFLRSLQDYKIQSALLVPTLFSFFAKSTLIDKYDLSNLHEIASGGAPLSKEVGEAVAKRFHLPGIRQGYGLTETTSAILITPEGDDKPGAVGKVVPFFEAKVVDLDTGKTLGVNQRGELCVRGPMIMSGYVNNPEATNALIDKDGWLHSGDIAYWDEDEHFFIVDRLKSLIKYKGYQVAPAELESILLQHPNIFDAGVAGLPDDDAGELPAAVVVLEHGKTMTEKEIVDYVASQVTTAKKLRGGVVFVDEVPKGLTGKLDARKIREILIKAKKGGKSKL
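Purified P. pyralis luciferase, 10 nM final, with Km-level 10 uM D-luciferin and 10 uM ATP in 50 mM Tris acetate pH 7.5, 10 mM Mg acetate, 0.01% Tween-20, 0.05% BSA; 6-point qHTS titration about 60 µM downward; luminescence read.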
ELG1 genotox = qHTS screen for small molecules that induce genotoxicity in human embryonic kidney (HEK293T) cells expressing luciferase-tagged ELG1 | HEK293T ELG1-luciferase reporter, luminescence, 16 h | Potency, µM (top dose mostly 46 µM), usual class: activators | 330,000 tested, 1.3% active | AID 504466, 2011; also: nearly all actives have a fitted effect of over 60% in size
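16 hr compound incubation (37 °C, 5% CO2) of HEK293T cells carrying luciferase-tagged ELG1; luciferase then measured by ONE-Glo luminescence after 30 min at RT.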
Rab9 prom act = qHTS Assay for Rab9 Promoter Activators | Huh7 Rab9 promoter-luciferase reporter, luminescence, 24 h | 320,000 tested, 2.8% active | Potency, µM (top dose mostly 9.22 µM), actives largely listed as activators | AID 485297, 2010; also: nearly all actives have a fitted effect of over 60% in size
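Luciferase signal after 10 min detection reagent at ambient indicates Rab9 promoter upregulation; stably transfected Huh7 cells were treated 24 h with compound in DMSO at 37 °C, 5% CO2.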
NPC1 promoter act = qHTS Assay for NPC1 Promoter Activators | Huh7 NPC1 promoter luciferase reporter, 24 h | Potency, µM (doses to about 9.22 µM), actives largely listed as activators | 320,000 tested, 2.4% active; also: nearly all actives have a fitted effect of over 60% in size
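In 1536-well qHTS, Huh7 cells harboring an NPC1 promoter–luciferase construct received compound for 24 h; activation was quantified by luminescence following luciferase reagent addition.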
Numbers stand for hits; - = inactive; ? = inconclusive; . = no result shown. Calls follow the shape of the dose curve; as a rule, active = well fitted curve in the direction sought with a large enough effect; inconclusive = small, poorly fitted or top-dose-only effect, or another doubt; inactive = no such curve, though single readings can be large; an effect the other way counts as inactive or inconclusive.

SMILES	SMN2 splice up	FLuc counter	ELG1 genotox	Rab9 prom act	NPC1 promoter act
COc1cc(C=C2C(=O)OC(C)(C)OC2=O)ccc1OCC(=O)Nc1ccccc1	-	11µM	?	-	-
C/C(=N\OC(=O)c1ccc(OC(C)C)cc1)c1ccc(C)c(C)c1	-	13µM	-	-	-
O=C(Nc1ccc2c(c1)nc1n2CCSC1)c1ccco1	-	2.7µM	?	0.45µM	0.32µM
O=C(O)c1cccc(Cn2c(Cl)c(/C=N/Nc3ccccc3)sc2=O)c1	-	27µM	-	-	-
CCC(=O)Nc1c(C)nn(C(=O)CC)c1C	-	-	-	-	-
CC(C)COc1ccc(C(=O)Nc2onc3c2CCCC3)cc1	-	0.34µM	.	.	.
CCOC(=O)c1c(C)oc2ncnc(NCCc3ccccc3)c12	.	-	.	.	.
Cc1nc(NCCO)c2nc(-c3ccccc3)n(CC3CCN(C)CC3)c2n1	-	.	.	.	.
O=C(Nc1ccc(F)cc1F)C1CCCN(c2ncnc3c2nc2n3CCCCC2)C1 (centres undefined)	.	-	-	-	-
Cc1nn(C(C)C(=O)NCc2ccccc2Cl)c(=O)c2c1sc1ccccc12 (centres undefined)	-	-	-	-	-
COc1ccccc1CNC(=O)c1cc2ccccc2oc1=O	.	-	-	-	-
CNc1nc(-c2ccc3c(c2)CCN3C(=O)c2ccccc2F)c(C)s1	.	15µM	-	-	-
O=C(Cc1ccccc1)NNS(=O)(=O)c1ccccc1[N+](=O)[O-]	.	-	-	-	-
O=C1N/C(=N\N=C\c2cccnc2)SC1Cc1ccc(SC(F)F)cc1 (centres undefined)	-	10.7µM	-	-	-
CCOC(=O)C1CCCN(C(=O)c2ccc(NC(=O)c3nsc4ccccc34)cc2)C1 (centres undefined)	.	12µM	.	.	.
CCCN1CCC(N2CCN(c3ccccc3OC)CC2)CC1	-	-	-	-	-
O=C1/C(=C\c2ccc3ccccc3c2)CCCc2ccccc21	-	2.13µM	9.2µM	-	-
Cc1ccc(OC(F)F)c(NC(=O)Nc2ccc3c(c2)OCO3)c1	.	?	-	-	-
COc1ccc2[nH]c3c(c2c1)CCN1C(=O)C(CC(=O)NCc2ccco2)C[C@H](C(=O)N2CCOCC2)[C@@]31CCC1CCCC1 (some centres undefined)	.	.	-	.	.
O=S(=O)(c1cccc(-c2nc3n(n2)Cc2ccccc2-3)c1)N1CCCC1	-	15µM	-	-	-
Cc1ccc(C(=O)/C=C/Nc2ccccc2C(N)=O)cc1	0.71µM	0.13µM	6.5µM	0.32µM	0.63µM
CC(C)c1cc(C(N)=O)c(NC(=O)c2cccc(COc3ccc(Cl)cc3)c2)s1	1.8µM	1.5µM	0.73µM	2µM	0.32µM
COc1ccccc1NC(=O)C(C(C)C)N1C(=O)c2ccccc2C1=O (centres undefined)	.	-	-	-	-
CSc1ccc(/C=N/NC(=O)c2sccc2C)cc1	2.5µM	0.43µM	1.8µM	0.63µM	0.56µM
Cc1nc2ccc(NC(=O)c3cc(Cl)ccn3)cc2s1	.	1.5µM	1.3µM	0.5µM	0.71µM
SMILES	SMN2 splice up	FLuc counter	ELG1 genotox	Rab9 prom act	NPC1 promoter act
COc1ccc2sc(NC(C)=O)nc2c1	17.8µM	16.9µM	9.2µM	?	2.51µM
Cn1cccc1-c1nc2ccccc2[nH]1	.	17µM	?	-	?
c1ccc(-c2nc(-c3ccc(-c4ccon4)s3)no2)cc1	.	1.2µM	?	1.4µM	1.1µM
Cc1csc(NC(=O)CSc2nsc(SCC(=O)Nc3nc(C)cs3)c2C#N)n1	11.2µM	?	?	1.58µM	2.51µM
CC(=O)c1sc(NCc2ccc(C)cc2)nc1C	.	15.1µM	23.1µM	2.82µM	3.16µM
O=C(CSc1nc2c(oc3ccccc32)c(=O)n1Cc1ccco1)Nc1cccc(Cl)c1	-	-	.	.	.
O=S(=O)(c1ccc(Cl)s1)N1CCCc2cccc(O)c21	-	11µM	-	4µM	?
O=C(NCc1n[nH]c(=S)n1-c1ccccc1)c1ccc(S(=O)(=O)N2CCCCC2)cc1	-	-	-	-	-
CC1CCc2sc(C(=O)OCC(=O)NCc3ccccc3)cc2C1 (centres undefined)	.	-	-	-	-
COc1cc(C=C2C(=O)c3ccccc3C2=O)ccc1O	.	3µM	-	-	-
CCCCOc1ccc(-c2nnc(-c3ccncc3)o2)cc1	.	12µM	?	4µM	?
COC(=O)Cc1c(C)nc2nc(NCc3ccc(Cl)cc3)[nH]n2c1=O	-	-	-	-	-
C[C@@H]1NS(=O)(=O)[C@H]2C[C@@H]3C=C[C@]2(O3)[C@H]1OC(=O)c1ccccc1Br	.	-	-	-	-
Oc1ccc(/C=N/NC(=S)Nc2cccnc2)cc1O	?	?	-	-	-
COc1ccccc1C(=O)NNC(=O)c1ccc(C)cc1	.	15µM	?	?	-
Cc1ccc(-c2cc(C(=O)Nc3cccc(S(=O)(=O)N(C)C)c3)c3ccccc3n2)o1	.	9.53µM	-	-	-
CC(C)n1cnc2c(Nc3ccc(C(=O)O)cc3)nc(Cl)nc21	.	12µM	?	-	?
Cc1ccc(SCc2cc(=O)[nH]c(SCC(=O)Nc3cc(Cl)ccc3Cl)n2)cc1	-	27µM	-	-	-
CCC1CN(C(=O)N2CCC(C(=O)NCc3ccccc3F)CC2)c2ccccc2O1 (centres undefined)	.	-	.	.	.
CN(C)S(=O)(=O)c1cccc(NC(=O)c2c[nH]c3ccccc23)c1	.	21.3µM	-	-	-
CSC1=NS(=O)(=O)c2c(C)nn(C)c2S1	.	?	-	-	-
Cc1c(C(=O)N2CCN(S(=O)(=O)c3ccccc3)CC2)oc2ccc(Br)cc12	.	.	-	.	.
CC(C)n1nc(C(=O)NC2CCCCCC2)c2ccccc2c1=O	.	-	-	-	-
CCOC(=O)COc1ccccc1C(=O)c1cnn(-c2ccccc2)c1	.	11µM	?	?	?
O=C(CSc1ccccc1)N1CCCC(N2CCN(c3ccc(F)cc3)CC2)C1 (centres undefined)	.	-	-	-	-
SMILES	SMN2 splice up	FLuc counter	ELG1 genotox	Rab9 prom act	NPC1 promoter act
O=C(C/C=N\OCc1ccc([N+](=O)[O-])cc1)Nc1ccc(Cl)cc1	-	-	-	-	-
O=C(O)c1csc(N/N=C/c2ccc(Br)cc2)n1	-	5.4µM	-	-	-
CCOc1ccccc1CNC(=O)CSc1n[nH]c(-c2ccccc2)n1	.	-	.	.	.
O=C(/C=C/c1ccccc1)N/C(=C\c1ccco1)C(=O)O	.	?	-	-	-
Cn1c(SCC(=O)Nc2ccccc2O)nnc1-c1ccco1	.	-	-	-	-
COc1ccc(NC(=O)COC(=O)c2ccc3ccccc3n2)c(OC)c1	.	.	-	.	.
Cc1cc(Nc2cccc(C(=O)O)c2)n2nc(C)nc2n1	-	-	.	.	.
COc1ccc(CNC(=O)CCCN2C(=O)c3ccccc3C2=O)cc1	-	-	-	-	-
